# PubChem BioAssay (NCATS)
# Inconclusive results are not listed. Activity calls are given as the source filed them. Calls come from the whole dose curve; as a rule, active = well fitted inhibition curve with a large enough effect; inconclusive = small, poorly fitted or top-dose-only effect; inactive = no such curve, though single readings can be large or run the other way.
# Assay: Primary qHTS for small molecule stabilizers of the endoplasmic reticulum resident proteome: Secreted ER Calcium Modulated Protein (SERCaMP) assay (AID 1508630)
# Conditions: SH-SY5Y GLuc-SERCaMP (Gaussia luciferase released on ER calcium loss) secretion, thapsigargin, luminescence; series mostly up to 38.4 µM; activity change, negative = inhibition: at the top concentration
# From the text: Assay Provider: Brandon K. Harvey Ph.D.
# National Institute on Drug Abuse, National Institutes of Health, Baltimore, MD
# Endoplasmic reticulum (ER) dysregulation is associated with human pathologies including neurodegenerative, cardiovascular, muscular, and diabetic conditions. Maintenance of ER calcium is critical for functions of the ER and its depletion can lead to loss of ER resident proteins, in a process termed exodosis. Therapeutic compounds capable of attenuating the redistribution of ER proteins under pathological conditions may slow or stop disease progression. To identify such compounds, we performed a quantitative high-throughput screen (qHTS) using the SERCaMP assay, which monitors secretion of ER resident proteins triggered by calcium depletion.
# SERCaMP was initially developed as a reporter of ER calcium homeostasis using a Gaussia luciferase with a modified signal peptide and carboxy-terminus (GLuc-SERCaMP), modifications that confer secretion of the reporter in response to ER calcium depletion (Henderson et al., 2014). The assay was used to screen 9,501 compounds, including a collection of drugs approved by the FDA (US), EMA (EU), NHI (Japan), and HC (Canada) regulatory agencies (Huang et al., 2011). Since the SERCaMP reporter reflects the exodosis phenomenon (Trychta et al., 2018a), compounds identified in the screen have the potential to prevent exodosis by different mechanisms such as stabilizing ER calcium or augmenting ERS retrieval.
# 1. Henderson, M.J., Wires, E.S., Trychta, K.A., Richie, C.T., and Harvey, B.K. (2014). SERCaMP: a carboxy-terminal protein modification that enables monitoring of ER calcium homeostasis. Mol Biol Cell 25, 2828-2839.
# 2. Huang, R., Southall, N., Wang, Y., Yasgar, A., Shinn, P., Jadhav, A., Nguyen, D.T., and Austin, C.P. (2011). The NCGC pharmaceutical collection: a comprehensive resource of clinically approved drugs enabling repurposing and chemical genomics. Sci Transl Med 3, 80ps16.
# 3. Trychta, K.A., Back, S., Henderson, M.J., and Harvey, B.K. (2018a). KDEL Receptors Are Differentially Regulated to Maintain the ER Proteome under Calcium Deficiency. Cell Rep 25, 1829-1840 e1826.
# SEQUENCE No. (1, 2, 3, etc.); […] (e.g., Cells, Incubation, Reagent, etc.); VALUE and DESCRIPTION.
# 1; Reagent; 5 uL; 1000 SH-SY5Y cells per wells
# 3; Compound; 23 nL; Control inhibitor / compound library
# 5; Reagent; 100 nM; Thapsigargin
# 7; Reagent; 1 uL; 0.5x coelenterazine
# 8; Detection; Luminescence; ViewLux imaging system
# NOTES (numbers refer to sequence above)
# 1; SH-SY5Y human neuroblastoma cells stably expressing GLuc-SERCaMP (SH-SY5Y-GLuc-ASARTDL) cells were seeded in 1,536 well white tissue culture treated plates (Corning, Cat# 7464) in DMEM-high glucose-sodium pyruvate (ThermoFisher Scientific, Cat #10569) supplemented with 10% bovine growth serum (Hyclone), 10 U/ml penicillin (Gibco), 10 ug/ml streptomycin (Gibco), and 20 mM HEPES.
# 2; Assay plates were incubated for 5 hour at 37C in a humidified incubator containing 5% CO2.
# 3; qHTS libraries (23 nl, final concentrations of 1.53 uM, 7.67 uM, 38.3 uM) or controls (neutral control: DMSO, positive control: dantrolene) were added using a Kalypsis pin-tool Robotic System equipped with 1536 pinheads.
# 4; Cells were then incubated for 16 hours at 37C, 5% CO2.
# 5; Thapsigargin was added at 100 nM to deplete ER calcium stores.
# 6; Cells were incubated for 4 hour (37 °C, 5% CO2)
# 7; Gaussia luciferase in the medium was measured by adding 1 ul of 0.5x coelenterazine (final concentration 0.07x) prepared in Gaussia Luciferase Glow Assay Buffer (Pierce), without addition of the Cell Lysis Buffer Reagent.
# 8; Luminescence was measured using a ViewLux […] CCD imaging system (Perkin Elmer) equipped with clear filters. […] The same controls were also used for the calculation of the Z' factor, a measure of assay quality control, as previously described (Zhang et al., 1999). […]
# % is set by controls: 0 for no effect and ±100 for the full control effect.
SMILES,"activity change, negative = inhibition",outcome
Cn1cc(C[C@@H](N)C(=O)O)c2ccccc21,-31.9% [at 21.6 µM] (inactive),
COc1cccc2c1C(=O)c1c(O)c3c(c(O)c1C2=O)C[C@@](O)(C(C)=O)C[C@H]3O[C@H]1C[C@H](N)[C@H](O)[C@H](C)O1,280% (inactive),
O=C(O)CCCCC(CCSCc1ccccc1)SCc1ccccc1 (stereo not given),34.5% (inactive),
CCc1cc(C(C)=NOCc2ccc(C3CCCCC3)c(C(F)(F)F)c2)ccc1CN1CC(C(=O)O)C1,-50.8% (inactive),
CC(=O)N[C@@H]1[C@H](O[C@@H]2c3ccc(c(Cl)c3)Oc3cc4cc(c3O[C@H]3O[C@H](CO)[C@@H](O)[C@H](O)[C@H]3NC(=O)CCCCCCCC(C)C)Oc3ccc(cc3Cl)C[C@H]3NC(=O)[C@H](N)c5ccc(O)c(c5)Oc5cc(O)cc(c5)[C@H](NC3=O)C(=O)N[C@H]4C(=O)N[C@H]3C(=O)N[C@@H]2C(=O)N[C@@H](C(=O)O)c2cc(O)cc(O[C@H]4O[C@H](CO)[C@@H](O)[C@H](O)[C@H]4O)c2-c2cc3ccc2O)O[C@H](CO)[C@@H](O)[C@@H]1O,7.81% (inactive),
CON=C(C(=O)N[C@@H]1C(=O)N2C(C(=O)O)=C(Cn3ccc(=N)n3CCO)CS[C@H]12)c1csc(N)n1,17.6% (inactive),
C=CC1=C(C(=O)O)N2C(=O)[C@@H](NC(=O)C(=NO)c3csc(N)n3)[C@H]2SC1,84.2% (inactive),
CC(Cc1ccc(O)c(O)c1)(NN)C(=O)O (stereo not given),-3.85% (inactive),
Nc1nc(=O)n([C@H]2C[C@H](O)[C@@H](CO)O2)cc1F,-2.11% (inactive),
CCOC(=O)C=C[C@H](C[C@@H]1CCNC1=O)NC(=O)[C@@H](CC(=O)[C@@H](NC(=O)c1cc(C)on1)C(C)C)Cc1ccc(F)cc1,-26% (inactive),
CC(C)Oc1ccc(C(=O)N[C@H](CNC(=O)CN(C)C)Cc2ccc(-c3cn4cccc([C@H](C)O)c4n3)cc2)cc1Cl,59.1% (inactive),
CON=C(C(=O)N[C@@H]1C(=O)N2C(C(=O)O)=C(CSC(=O)c3ccco3)CS[C@H]12)c1csc(N)n1,141% (inactive),
C[C@H](NC(=O)Cc1cc(F)cc(F)c1)C(=O)N[C@H](C(=O)OC(C)(C)C)c1ccccc1,34.2% (inactive),
CC(=O)N1CCN(c2ccc(OCc3nn(C)c(C)c3-c3cccc4c(CCCOc5cccc6ccccc56)c(C(=O)O)n(Cc5cccnc5)c34)cc2)CC1,203% (inactive),
COc1ccc(C[C@@H](C)[C@@H](C)Cc2ccc(OC)c(OC)c2)cc1OC,86.6% (inactive),
C=C1C(=O)O[C@H]2[C@@H]1CCC(C)=CCC[C@@]1(C)O[C@@H]21,376% (inactive),
FC(F)(F)c1ccc(Nc2nc3ccc(Oc4ccnc(-c5ncc(C(F)(F)F)[nH]5)c4)cc3[nH]2)cc1,76.7% (inactive),
CCn1c(=O)c2c(nc(C=Cc3ccc(OC)c(OC)c3)n2C)n(CC)c1=O,285% (inactive),
CN(C)c1ccc(C(=O)NCCCCCCC(=O)NO)cc1,157% (inactive),
COc1cccc2c1C(=O)c1c(O)c3c(c(O)c1C2=O)C[C@@](O)(C(=O)CO)C[C@@H]3O[C@H]1C[C@H](N)[C@@H](O)[C@H](C)O1,175% (inactive),

SMILES,"activity change, negative = inhibition",outcome
COc1ccc(C(C)=O)c(O)c1,134% (inactive),
CC(C=CC(=O)NO)=C[C@@H](C)C(=O)c1ccc(N(C)C)cc1,0% (inactive),
CC(N[C@H]1CCCC[C@H]1NC(=O)c1ccc(Cl)cc1)c1cccc2ccccc12 (stereo not given in full),-25.1% (inactive),
C[C@H](NCc1ccc(OCc2cccc(F)c2)cc1)C(N)=O,218% (inactive),
Oc1ccc([C@@H]2Oc3ccc(O)cc3[C@@H]3CCC[C@@H]32)cc1,181% (inactive),
Nc1ncn([C@@H]2O[C@H](CO)[C@@H](O)[C@@H]2O)c(=O)n1,71.7% (inactive),
CCCCCN=C(N)NN=Cc1c[nH]c2ccc(OC)cc12,206% (inactive),
CC(C)(O)[C@H]1CC[C@@](C)([C@H]2[C@@H](O)C[C@@]3(C)[C@@H]4C[C@H](O[C@@H]5O[C@H](CO)[C@@H](O)[C@H](O)[C@@H]5O)[C@H]5C(C)(C)[C@@H](O[C@@H]6OC[C@@H](O)[C@H](O)[C@@H]6O)CC[C@@]56C[C@@]46CC[C@]23C)O1,39.1% (inactive),
C#C[C@]1(O)CC[C@@H]2[C@@H]3CCc4cc(O)ccc4[C@H]3CC[C@@]21C,64.8% (inactive),
CCNC(=O)Nc1ccc(-c2nc3c(c(N4CCOC[C@H]4C)n2)CCN(C2COC2)C3)cc1,140% (inactive),
O=[N+]([O-])c1cn2c(n1)OC[C@@H](OCc1ccc(OC(F)(F)F)cc1)C2,113% (inactive),
CCN(CC)CCCCNc1ncc2c(n1)N(C)C(=O)N(c1c(Cl)c(OC)cc(OC)c1Cl)C2,310% (inactive),
Cc1ccc2nc(NCCN)c3ncc(C)n3c2c1,399% (inactive),
Cc1cc(-c2nnc3n2CCCCC3)c(C)n1-c1ccccc1,34.2% (inactive),
O=C1c2c(O)cccc2[C@@H]([C@@H]2O[C@H](CO)[C@@H](O)[C@H](O)[C@H]2O)c2cc(CO)cc(O)c21,54% (inactive),
Nc1cccc2c1C(=O)N(C1CCC(=O)NC1=O)C2=O (stereo not given),-20.2% (inactive),
COc1ccc(Nc2nccc(NCCO)n2)cc1,290% (inactive),
NC(=NCCCCCCN=C(N)N=C(N)Nc1ccc(Cl)cc1)N=C(N)Nc1ccc(Cl)cc1,,inactive
CC(C)[C@H](CO)Nc1nc(Nc2cccc(Cl)c2)c2ncn(C(C)C)c2n1,,inactive
COc1cc2ncnc(Nc3cccc(Br)c3)c2cc1OC,107% (inactive),
